Measurements: ChEMBL document CHEMBL3988442, “University of Dundee, Small-Polar-MMV Screening Library” (2021)
Among all 38,000 compounds or so, about 1,200 (3.2%) showed an effect of 50% or more. The median lay at about -58%. The list comes from a sample in which strong results are over-represented; it also holds similar structures and randomly drawn compounds.

Each compound was assayed on Plasmodium falciparum (assay: Calibr Malaria Delayed Death Assay SOP). Conditions: concentration 4.99e-06 (unit not given; other assays of the set use mol/L).
Assay type: functional, organism-based
Set-up: scale not given: in the data most compounds retested in dose-response had high values

Row | SMILES | Percent Effect [%]
1 | COCCCN(CCOC)C(=O)Nc1ccccc1Br | -3.396
2 | CN1CCN(CCNC(=O)C(OC2CCCC2)c2ccccc2)CC1 (stereo unspecified) | 38.55
3 | O=C(O)C(F)(F)F.O=S(=O)(C1CC1)N1C[C@H]2CCC[C@@]2(COCc2ccccn2)C1 | 2.137
4 | O=C(O)C(F)(F)F.O=C(O)C(F)(F)F.c1cncc(-c2ccc3c(c2)CCC32CCN(Cc3nccs3)CC2)c1 | 47.52
5 | O=C(O)CCNC(=O)C1(c2cccc(Br)c2)CCOCC1 | -140.1
6 | NC(=O)C1CCN(C(=O)c2ccc(Sc3ccccn3)cc2)CC1 | -20.82
7 | CC[C@H](C)[C@@H](CO)NC(C)Cc1ccccc1F (stereo partly specified) | 48.98
8 | CN(C)CC(=O)N1CCC2(CCc3cc(-c4cccnc4)ccc32)CC1.O=C(O)C(F)(F)F.O=C(O)C(F)(F)F | 79.5
9 | CC(=O)N(C)c1nc(Cn2nnnc2C(C)C)cs1 | -150.3
10 | CN(CCCOc1ccccc1)C(=O)c1csc(-c2nnc[nH]2)n1 | 76.91
11 | Cc1ccc(NC2CCN(C(=O)COC3CCCC3)CC2)nn1 | -115.6
12 | CCn1nc(CC(C)C)cc1C(=O)NCCCN1CCOCC1 | -66.39
13 | CC(=O)Nc1nc2c(s1)C1(CCCC1)Nc1ccccc1S2 | -91.88
14 | CS(=O)(=O)NC1CCN(C(=O)NCc2cccnc2)CC1 | -62.74
15 | O=C1CCCN1Cc1ncn2c1CN(C(=O)Cc1ccccc1)CCC2 | -76.95
16 | COc1ccc(CCN)cc1-c1ccc(S(C)(=O)=O)cc1 | 18.27
17 | Cc1ncc(CNC(=O)Cc2cccs2)c(C2CCCN2C)n1 (stereo unspecified) | -27.86
18 | COc1ccccc1CNC(=O)COc1ccc2c(c1)OCC2O (stereo unspecified) | -166.7
19 | O=C(O)CCc1nc2nccc(-c3ccc(F)cc3)n2n1 | -150.8
20 | CCCn1c(C)c(CC(=O)NCC(N)=O)c2c1CC(C)(C)CC2=O | -28.28
21 | Cc1ccccc1C(C(=O)NCCN1CCC(CO)CC1)N(C)C (stereo unspecified) | -106.7
22 | COc1ccccc1N1CCC(CNC(=O)CN2CSCC2=O)C1 (stereo unspecified) | -74.71

Row | SMILES | Percent Effect [%]
23 | CCc1ncc2c(n1)CN(Cc1nnc(CC)o1)CC2 | -50.82
24 | CN1CCCN(S(=O)(=O)c2cnn(C)c2)c2cc(Cl)ccc21 | -19.46
25 | Cc1ccc(CN(Cc2ccccn2)C(=O)[C@H]2CC[C@@H](N)C2)s1 | -62.59
26 | CC1(C)CC(N(Cc2ccncc2)Cc2cccnc2)CC(C)(C)N1.O=C(O)CC(O)(CC(=O)O)C(=O)O | 22.16
27 | CN1CCN(S(=O)(=O)c2ccc(Cl)c(Cl)c2)c2cnccc21 | 89.32
28 | Cc1ccc(NC2CCN(C(=O)COc3ccccc3)CC2)nn1 | -125.7
29 | NCC1Cc2cc(-c3cncc(C(=O)N4CCCCC4)n3)cc(F)c2O1 (stereo unspecified) | 51.14
30 | OC1(CNCc2ccc(F)c(C(F)(F)F)c2)CCSCC1 | 54.72
31 | O=C(c1ccccc1Cl)N1CC[C@H](O)[C@@H](N2CCOCC2)CC1 | -83.45
32 | COc1ccc(OC)c(-n2cnnc2CCN)c1 | -39.19
33 | CC(N)Cc1ccccc1Sc1ccc(O)cc1.CC(N)Cc1ccccc1Sc1ccc(O)cc1.O=C(O)C(=O)O (stereo unspecified) | 71.69
34 | Cc1cnn(CC2CCCCN2C(=O)c2cccc(C(N)=O)c2)c1 (stereo unspecified) | -136.1
35 | OC1(CNCc2ccc(F)c(C(F)(F)F)c2)CCOC1 (stereo unspecified) | -5.548
36 | CN(Cc1ccc2c(c1)OCCO2)Cn1nc(C(C)(C)C)ccc1=O | -39.48
37 | COc1ccc(-c2ccccc2CN)c(OC)c1 | 59.74
38 | O=C(O)C(F)(F)F.OCCN1CCC2(CCc3cc(-c4ccoc4)ccc32)CC1 | 60
39 | CCC1CN(CC(=O)NCCN2CCCCCC2)c2ccccc2S1 (stereo unspecified) | 72.72
40 | O=C(O)C(F)(F)F.O=C(c1cccnc1)N1CCC2(CC1)CC(Oc1ccccc1)CO2 (stereo unspecified) | -74.94
41 | CN(Cc1cccnc1)c1nc(-c2ccccn2)nc2c1CCNCC2 | 53.3
42 | CC1(C(=O)NCCN2CCCCC2)CCCN1C(=O)c1ccccc1 (stereo unspecified) | -16.7
43 | CCCS(=O)(=O)NCCc1ncc(C)s1 | -127.4
44 | Cc1nn(C)c(C)c1CC(=O)N1CCCC1Cn1cccn1 (stereo unspecified) | -102.7

Row | SMILES | Percent Effect [%]
45 | O=C(O)C(F)(F)F.O=C(O)C(F)(F)F.O=C(O)c1c(-c2ccncc2)ncc2c1CCN(CC1CCOC1)C2 (stereo unspecified) | -34.25
46 | CN(Cc1nccs1)C1CCN(c2ncccn2)CC1 | -79.31
47 | O=C(c1cccnc1SC/C=C/c1ccccc1)N1CCOCC(O)C1 (stereo unspecified) | 53.57
48 | COc1ccccc1CC(C)CC(=O)O (stereo unspecified) | -155.2
49 | N[C@H]1CN(S(=O)(=O)c2ccccc2)C[C@@H]1C1CC1 | -1.115
50 | Cc1ccsc1CN(C)Cn1nccc1-c1cccnc1 | -75.2
51 | O=C(CN1CCOCC1)Nc1ncc(Br)cc1Br | -123.1
52 | COc1cccc(CN2C[C@@H]3COC[C@]3(COCc3ccccn3)C2)c1.O=C(O)C(F)(F)F.O=C(O)C(F)(F)F | 58.94
53 | CC(C)CNC(=O)c1cn(C)c(=O)c2ccccc12 | -112.9
54 | Cc1cc2n(n1)CC(CNC1CCN(C(=O)c3ccco3)CC1)CN2 (stereo unspecified) | -80.47
55 | OC1CCN(c2ccnc(NCCc3ccccc3Cl)n2)CC1 | -52.91
56 | CC(C)C(=O)N1CCN(Cc2cnn(C)c2)CC2(CC(=O)N(C)C2)C1.O=C(O)C(F)(F)F (stereo unspecified) | -69.27
57 | CC(C(=O)Nc1cccc(Cl)c1)N1CCN(Cc2ncc[nH]2)CC1 (stereo unspecified) | 12.72
58 | Cc1ccc(NCCNC(=O)c2cc(CC(C)C)n[nH]2)nn1 | -140.2
59 | Cc1nc(-c2ccco2)ccc1C(=O)NCCC(=O)N1CCCCC1 | -60.18
60 | CCNC(=O)[C@@H]1C[C@@H](NC(=O)c2cnc[nH]c2=O)CN1Cc1ccsc1 | -128.1
61 | CN(C)c1nc2sc(C(=O)N3CCNC(=O)CC3)cc2s1 | -35.45
62 | Cc1cc2n(n1)CC(CNC1CCN(c3ccccn3)CC1)CN2 (stereo unspecified) | -51.76
63 | CC(C)c1nc(C2CCCN2C(=O)CCn2cncn2)no1 (stereo unspecified) | -126.6
64 | COc1cccc(OCC(=O)N(C)c2cccnc2)c1 | -135.2
65 | Cc1noc(C)c1CSCc1csc(CS(C)(=O)=O)n1 | -34.91
66 | COc1ccccc1CN1C[C@@H]2COC[C@]2(COCc2ccncc2)C1.O=C(O)C(F)(F)F.O=C(O)C(F)(F)F | 53.03
